According to PubChem BioAssay AID1159580 (chemical genetic matrix, 2015):
Several values for one entry are separate records, joined by “and”; a condition that tells them apart may be missing. Equal entries are not always repeated. About 2,000 (36%) of roughly 5,500 compounds were called active. Not shown: some 18% with an inconclusive outcome. No stated cut-off is given here; in the data, active means normalized growth mostly below about 0.91 (no sharp cut-off); inconclusive means no clear call, values can overlap the other calls; inactive means mostly above about 0.92. The list shows a part of the results.

Assay: chemical genetic growth profiling, strain panel (AID 1159580);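 further: tested at 20 µM; growth read once vehicle control cultures reached saturation at 30 °C; 1 = growth at the plate median or of vehicle wells; lower values mean less growth of the strain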
Conditions: growth OD

Measured: normalized growth

O=C(O)c1cc2cc(Cc3cccnc3)ccc2o1
inactive: S. cerevisiae deletion strains, locus YAL013W, strain DEP1, hits give low values 1.02 | S. cerevisiae deletion strains, locus YAL040C, strain CLN3, hits give low values 0.986 | S. cerevisiae deletion strains, locus YBR021W, strain FUR4, hits give low values 1 | S. cerevisiae deletion strains, locus YBR229C, strain ROT2, hits give low values 1.01 | S. cerevisiae deletion strains, locus YCL029C, strain bik1, hits give low values 0.995 | S. cerevisiae deletion strains, locus YCL061C, strain MRC1 (second series), hits give low values 1.01 | S. cerevisiae deletion strains, locus YDL035C, strain GPR1, hits give low values 0.994 | S. cerevisiae deletion strains, locus YDL074C, strain BRE1, hits give low values 0.995 | S. cerevisiae deletion strains, locus YDL101C, strain DUN1, hits give low values 1.01 | S. cerevisiae deletion strains, locus YDL134C, strain PPH21, hits give low values 0.993 | S. cerevisiae deletion strains, locus YDL185W, strain tfp1, hits give low values 0.994 | S. cerevisiae deletion strains, locus YDL192W, strain arf1, hits give low values 1 | S. cerevisiae deletion strains, locus YDR101C, strain arx1, hits give low values 1.02 | S. cerevisiae deletion strains, locus YDR162C, strain NBP2, hits give low values 1 | S. cerevisiae deletion strains, locus YDR318W, strain mcm21, hits give low values 0.986 | S. cerevisiae deletion strains, locus YDR363W, strain ESC2, hits give low values 1.01 | S. cerevisiae deletion strains, locus YDR388W, hits give low values 0.989 | S. cerevisiae deletion strains, locus YDR502C, strain sam2, hits give low values 0.996 | S. cerevisiae deletion strains, locus YEL061C, strain CIN8, hits give low values 1 | S. cerevisiae deletion strains, locus YER002W, strain NOP16, hits give low values 0.99 | S. cerevisiae deletion strains, locus YER110C, hits give low values 0.995 | S. cerevisiae deletion strains, locus YER155C, strain BEM2, hits give low values 1.01 | S. cerevisiae deletion strains, locus YER167W, strain BCK2, hits give low values 1 | S. cerevisiae deletion strains, locus YGL078C, strain dbp3, hits give low values 0.991 | S. cerevisiae deletion strains, locus YGL086W, strain mad1, hits give low values 0.998 | S. cerevisiae deletion strains, locus YGL248W, strain PDE1, hits give low values 1 | S. cerevisiae deletion strains, locus YGR135W, strain pre9, hits give low values 1.01 | S. cerevisiae deletion strains, locus YGR229C, strain SMI1, hits give low values 1.05 | S. cerevisiae deletion strains, locus YGR252W, strain gcn5, hits give low values 0.92 | S. cerevisiae deletion strains, locus YHR030C, strain SLT2, hits give low values 0.997 | S. cerevisiae deletion strains, locus YHR079C, strain IRE1 (second series), hits give low values 0.985 | S. cerevisiae deletion strains, locus YHR094C, strain hxt1, hits give low values 0.995 | S. cerevisiae deletion strains, locus YHR129C, strain ARP1, hits give low values 0.997 | S. cerevisiae deletion strains, locus YHR200W, strain rpn10, hits give low values 0.994 | S. cerevisiae deletion strains, locus YIL066C, strain RNR3, hits give low values 1.01 | S. cerevisiae deletion strains, locus YIL073C, strain SPO22, hits give low values 1.01 | S. cerevisiae deletion strains, locus YIL125W, strain kgd1, hits give low values 0.999 | S. cerevisiae deletion strains, locus YIR030C, strain dcg1, hits give low values 0.995 | S. cerevisiae deletion strains, locus YJL095W, strain BCK1, hits give low values 1.01 | S. cerevisiae deletion strains, locus YJL134W, strain LCB3, hits give low values 1 | S. cerevisiae deletion strains, locus YJL168C, strain set2, hits give low values 0.991 | S. cerevisiae deletion strains, locus YJL187C, strain SWE1 (second series), hits give low values 1.01 | S. cerevisiae deletion strains, locus YJR043C, strain POL32, hits give low values 1.02 | S. cerevisiae deletion strains, locus YJR075W, strain HOC1, hits give low values 1.01 | S. cerevisiae deletion strains, locus YKL009W, strain mrt4, hits give low values 0.983 | S. cerevisiae deletion strains, locus YKL068W, hits give low values 0.992 | S. cerevisiae deletion strains, locus YKL085W, strain MDH1 (second series), hits give low values 0.999 | S. cerevisiae deletion strains, locus YKL085W, strain MDH1, hits give low values 0.999 | S. cerevisiae deletion strains, locus YKL190W, strain CNB1, hits give low values 1.01 | S. cerevisiae deletion strains, locus YKR001C, strain vps1, hits give low values 0.997 | S. cerevisiae deletion strains, locus YLR039C, strain RIC1, hits give low values 1.01 | S. cerevisiae deletion strains, locus YLR058C, strain SHM2, hits give low values 1.01 | S. cerevisiae deletion strains, locus YLR102C, strain apc9, hits give low values 0.991 | S. cerevisiae deletion strains, locus YLR262C, strain YPT6, hits give low values 1.03 | S. cerevisiae deletion strains, locus YLR268W, strain sec22, hits give low values 0.986 | S. cerevisiae deletion strains, locus YLR330W, strain CHS5, hits give low values 1.01 | S. cerevisiae deletion strains, locus YLR342W, strain FKS1 (second series), hits give low values 0.988 | S. cerevisiae deletion strains, locus YLR371W, strain rom2, hits give low values 0.988 | S. cerevisiae deletion strains, locus YLR418C, strain cdc73, hits give low values 0.975 | S. cerevisiae deletion strains, locus YML016C, strain PPZ1, hits give low values 1 | S. cerevisiae deletion strains, locus YML032C, strain rad52, hits give low values 0.995 | S. cerevisiae deletion strains, locus YML124C, strain tub3, hits give low values 0.994 | S. cerevisiae deletion strains, locus YMR078C, strain ctf18, hits give low values 0.995 | S. cerevisiae deletion strains, locus YMR223W, strain ubp8, hits give low values 0.995 | S. cerevisiae deletion strains, locus YMR263W, strain SAP30, hits give low values 1 | S. cerevisiae deletion strains, locus YMR307W, strain GAS1, hits give low values 0.967 and 0.989 | S. cerevisiae deletion strains, locus YNL067W, strain RPL9B, hits give low values 1 | S. cerevisiae deletion strains, locus YNL153C, strain GIM3, hits give low values 1.02 | S. cerevisiae deletion strains, locus YNL175C, strain NOP13, hits give low values 1 | S. cerevisiae deletion strains, locus YNL197C, strain WHI3, hits give low values 1.02 | S. cerevisiae deletion strains, locus YNL224C, strain SQS1, hits give low values 1.02 | S. cerevisiae deletion strains, locus YNL233W, strain BNI4, hits give low values 1 | S. cerevisiae deletion strains, locus YNL250W, strain rad50, hits give low values 0.989 | S. cerevisiae deletion strains, locus YNL271C, strain bni1, hits give low values 0.999 | S. cerevisiae deletion strains, locus YNL298W, strain CLA4, hits give low values 0.981 | S. cerevisiae deletion strains, locus YNL307C, strain MCK1, hits give low values 0.995 | S. cerevisiae deletion strains, locus YNR052C, strain pop2, hits give low values 0.99 | S. cerevisiae deletion strains, locus YOL006C, strain TOP1, hits give low values 1.04 | S. cerevisiae deletion strains, locus YOL012C, strain htz1 1.18 | S. cerevisiae deletion strains, locus YOL147C, strain pex11, hits give low values 0.995 | S. cerevisiae deletion strains, locus YOR061W, strain CKA2, hits give low values 1.01 | S. cerevisiae deletion strains, locus YOR069W, strain VPS5, hits give low values 1 | S. cerevisiae deletion strains, locus YOR083W, strain WHI5 (second series), hits give low values 1.03 | S. cerevisiae deletion strains, locus YOR136W, strain idh2, hits give low values 0.997 | S. cerevisiae deletion strains, locus YOR144C, strain elg1, hits give low values 0.995 | S. cerevisiae deletion strains, locus YOR184W, strain ser1, hits give low values 0.988 | S. cerevisiae deletion strains, locus YOR316C, strain cot1, hits give low values 0.992 | S. cerevisiae deletion strains, locus YPL055C, strain LGE1, hits give low values 1.03 and 1.01 | S. cerevisiae deletion strains, locus YPL241C, strain CIN2, hits give low values 1.01 | S. cerevisiae deletion strains, locus YPR119W, strain clb2, hits give low values 0.992 | S. cerevisiae deletion strains, locus YPR141C, strain kar3, hits give low values 0.996 | S. cerevisiae deletion strains, locus YPR163C, strain tif3, hits give low values 0.993 | S. cerevisiae deletion strains, locus YPR167C, strain met16, hits give low values 0.991 | S. cerevisiae deletion strains, strain wtn01, hits give low values 0.986 | S. cerevisiae strains, strain wild type, hits give low values 1
